Inconclusive results are not listed. The source made the active and inactive calls. Unless noted, calls follow the shape of the dose curve; as a rule, active = well fitted curve in the direction sought with a large enough effect; inconclusive = small, poorly fitted or top-dose-only effect, or another doubt; inactive = no such curve, though single readings can be large; an effect the other way counts as inactive or inconclusive.
Legend:
UISO = experiment: qHTS assay to identify novel small-molecules to repurpose for Merkel cell carcinoma treatment (AID 1296009); settings: MCC and control cell lines, CellTiter-Glo viability, 72 h; series mostly up to 46 µM; also: nearly all actives have a fitted effect of over 60% in size
How it was run: (§1)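 qHTS format: cells treated with library compounds in DMSO across 8 (NPC) or 11 (MIPE) concentrations. Readout after 72 hr at 37 degree celsius was CellTiter-Glo luminescence.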

WaGa = experiment: as above; settings: MCC and control cell lines, CellTiter-Glo viability, 72 h; series mostly up to 46 µM
How it was run: as §1

C33A = experiment: Primary qHTS to identify gynecologic anti-cancer compounds using libraries of approved drugs and bioactive compounds (AID 1345084); settings: Gynecologic cancer cell panel viability, ATPlite luminescence, 48 h; series mostly up to 57.5 µM; also: % is scaled to controls: 0 for no effect and ±100 for the full control effect; nearly all actives have a fitted effect of over 55% in size
How it was run: (§2)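 48 h compound exposure at 37 C, 5% CO2; five-point qHTS. ATPlite luminescence readout of cell ATP.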

CAOV3 = experiment: as above; settings: Gynecologic cancer cell panel viability, ATPlite luminescence, 48 h; series mostly up to 57.5 µM
How it was run: as §2

CASKI = experiment: as above; settings: Gynecologic cancer cell panel viability, ATPlite luminescence, 48 h; series mostly up to 57.5 µM
How it was run: as §2

Es-2 = experiment: as above; settings: Gynecologic cancer cell panel viability, ATPlite luminescence, 48 h; series mostly up to 57.5 µM
How it was run: as §2

HeLa = experiment: as above; settings: Gynecologic cancer cell panel viability, ATPlite luminescence, 48 h; series mostly up to 57.5 µM
How it was run: as §2

Hek293T = experiment: as above; settings: Gynecologic cancer cell panel viability, ATPlite luminescence, 48 h, control line for the selectivity index; series mostly up to 57.5 µM
How it was run: as §2

JEG-3 = experiment: as above; settings: Gynecologic cancer cell panel viability, ATPlite luminescence, 48 h; series mostly up to 57.5 µM
How it was run: as §2

OV90 = experiment: as above; settings: Gynecologic cancer cell panel viability, ATPlite luminescence, 48 h; series mostly up to 57.5 µM
How it was run: as §2

PA-1 = experiment: as above; settings: Gynecologic cancer cell panel viability, ATPlite luminescence, 48 h; series mostly up to 57.5 µM
How it was run: as §2

SKOV3 = experiment: as above; settings: Gynecologic cancer cell panel viability, ATPlite luminescence, 48 h; series mostly up to 57.5 µM
How it was run: as §2

Tov-21-G = experiment: as above; settings: Gynecologic cancer cell panel viability, ATPlite luminescence, 48 h; series mostly up to 57.5 µM
How it was run: as §2

Tov112D = experiment: as above; settings: Gynecologic cancer cell panel viability, ATPlite luminescence, 48 h; series mostly up to 57.5 µM
How it was run: as §2

[1] = Drug repurposing screens with cells derived from glioblastoma tumor samples (AID 1345199); settings: GBM patient neurospheres viability, ATP luminescence, 48 h; also: % is scaled to controls: 0 for no effect and ±100 for the full control effect; nearly all actives have a fitted effect of over 40% in size
How it was run: (§3)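 Four patient lines of CD133+ GBM neurospheres were screened at several concentrations; hits were retested in those lines plus three slower-growing GBM lines, using 48-hour treatment and ATP-based viability.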

astro = experiment: as above; settings: viability, ATP luminescence, 48 h; series mostly up to 45.9 µM
How it was run: as §3

[2] = target: Nuclear receptor subfamily 1 group I member 2 (Rattus norvegicus) (UniProt Q9R1A7); experiment: qHTS assay for small molecule activators of the rat pregnane X receptor (rPXR) signaling pathway (AID 651751; call rule not given here; also: 0% is about no effect); settings: rPXR reporter cells, luciferase (One-Glo), 24 h
[3] = qHTS assay for small molecule activators of the human pregnane X receptor (PXR) signaling pathway (AID 720659; call rule not given here; also: 0% is about no effect)
[4] = at 45.9 µM (top of the series), tumour line B
[5] = at 45.9 µM (top of the series), tumour line D
[6] = at 46 µM (top of the series), tumour line A
[7] = at 46.1 µM (top of the series), tumour line C
[8] = at 20 µM (top of the series), tumour line C
[9] = at 21.2 µM (top of the series), tumour line B
[10] = at 21.2 µM (top of the series), tumour line D
[11] = at 21.3 µM (top of the series), tumour line A

Chain of Nuclear receptor subfamily 1 group I member 2 (Rattus norvegicus) (Q9R1A7 whole entry, looked up): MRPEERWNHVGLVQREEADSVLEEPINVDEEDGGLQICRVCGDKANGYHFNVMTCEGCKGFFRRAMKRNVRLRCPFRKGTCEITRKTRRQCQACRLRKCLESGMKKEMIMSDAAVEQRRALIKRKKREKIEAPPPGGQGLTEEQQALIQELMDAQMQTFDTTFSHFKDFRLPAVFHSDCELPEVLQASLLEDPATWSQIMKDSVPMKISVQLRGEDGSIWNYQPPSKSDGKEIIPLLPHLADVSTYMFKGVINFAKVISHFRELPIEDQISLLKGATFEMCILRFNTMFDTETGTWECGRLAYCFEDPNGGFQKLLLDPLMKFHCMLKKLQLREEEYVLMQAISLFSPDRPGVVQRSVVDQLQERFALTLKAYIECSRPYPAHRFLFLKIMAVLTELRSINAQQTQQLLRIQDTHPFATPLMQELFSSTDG

COc1cc(O)cc(O)c1
inactive: outcome (UISO) | outcome (WaGa) | outcome (C33A) | outcome (CAOV3) | outcome (CASKI) | outcome (Es-2) | outcome (HeLa) | outcome (Hek293T) | outcome (JEG-3) | Potency (OV90) | outcome (PA-1) | outcome (SKOV3) | outcome (Tov-21-G) | outcome (Tov112D) | activity, negative = cell killing [1, 4] -0.182% | activity, negative = cell killing [1, 5] -4.84% | activity, negative = cell killing [1, 6] -38.5% | activity, negative = cell killing [1, 7] -3.31% | outcome (astro)

O=C(O)c1ccccc1C(=O)Nc1ccc(S(=O)(=O)Nc2nccs2)cc1
inactive: outcome (UISO) | outcome (WaGa) | outcome (C33A) | outcome (CAOV3) | outcome (CASKI) | outcome (Es-2) | outcome (HeLa) | outcome (Hek293T) | outcome (JEG-3) | Potency (OV90) | outcome (PA-1) | outcome (SKOV3) | outcome (Tov-21-G) | outcome (Tov112D) | activity, negative = cell killing [1, 4] -6.87% | activity, negative = cell killing [1, 5] -3.34% | activity, negative = cell killing [1, 6] -31.1% | activity, negative = cell killing [1, 7] 1.95% | outcome (astro)

O=C(NCN1CCOCC1)c1cnccn1
inactive: outcome (UISO) | outcome (WaGa) | outcome (C33A) | outcome (CAOV3) | outcome (CASKI) | outcome (Es-2) | outcome (HeLa) | outcome (Hek293T) | outcome (JEG-3) | Potency (OV90) | outcome (PA-1) | outcome (SKOV3) | outcome (Tov-21-G) | outcome (Tov112D) | activity, negative = cell killing [1, 4] -3.93% | activity, negative = cell killing [1, 5] -22.6% | activity, negative = cell killing [1, 6] -8.03% | activity, negative = cell killing [1, 7] -4.53% | outcome (astro)

O=C(NCC(O)CO)c1c(I)c(C(=O)NCC(O)CO)c(I)c(N(CCO)C(=O)CO)c1I (stereo not given)
inactive: outcome (UISO) | outcome (WaGa) | outcome (C33A) | outcome (CAOV3) | outcome (CASKI) | outcome (Es-2) | outcome (HeLa) | outcome (Hek293T) | outcome (JEG-3) | Potency (OV90) | outcome (PA-1) | outcome (SKOV3) | outcome (Tov-21-G) | outcome (Tov112D) | activity, negative = cell killing [1, 8] -7.07% | activity, negative = cell killing [1, 9] -9.85% | activity, negative = cell killing [1, 10] 1% | activity, negative = cell killing [1, 11] -9.08% | outcome (astro)

O=C(O)c1ccc(OCCCOc2ccc(C(=O)O)cc2)cc1
inactive: outcome (UISO) | outcome (WaGa) | outcome (C33A) | outcome (CAOV3) | outcome (CASKI) | outcome (Es-2) | outcome (HeLa) | outcome (Hek293T) | outcome (JEG-3) | Potency (OV90) | outcome (PA-1) | outcome (SKOV3) | outcome (Tov-21-G) | outcome (Tov112D) | activity, negative = cell killing [1, 4] -4.79% | activity, negative = cell killing [1, 5] -29% | activity, negative = cell killing [1, 6] -33.4% | activity, negative = cell killing [1, 7] -12% | outcome (astro)

Cc1cccc(Nc2ccccc2C(=O)O)c1C
inactive: outcome (UISO) | outcome (WaGa) | outcome (C33A) | outcome (CAOV3) | outcome (CASKI) | outcome (Es-2) | outcome (HeLa) | outcome (Hek293T) | outcome (JEG-3) | Potency (OV90) | outcome (PA-1) | outcome (SKOV3) | outcome (Tov-21-G) | outcome (Tov112D) | activity, negative = cell killing [1, 4] -15.4% | activity, negative = cell killing [1, 5] -14.4% | activity, negative = cell killing [1, 6] -20% | activity, negative = cell killing [1, 7] -15.4% | max response [2] 2.62%

CC(O)CCCCn1c(=O)c2c(ncn2C)n(C)c1=O (stereo not given)
inactive: outcome (UISO) | outcome (WaGa) | outcome (C33A) | outcome (CAOV3) | outcome (CASKI) | outcome (Es-2) | outcome (HeLa) | outcome (Hek293T) | outcome (JEG-3) | Potency (OV90) | outcome (PA-1) | outcome (SKOV3) | outcome (Tov-21-G) | outcome (Tov112D) | activity, negative = cell killing [1, 4] -11.9% | activity, negative = cell killing [1, 5] -16.4% | activity, negative = cell killing [1, 6] -31.9% | activity, negative = cell killing [1, 7] -1.44% | outcome (astro)

Cc1ccc(C(C)C)c(O)c1
inactive: outcome (UISO) | outcome (WaGa) | outcome (C33A) | outcome (CAOV3) | outcome (CASKI) | outcome (Es-2) | outcome (HeLa) | outcome (Hek293T) | outcome (JEG-3) | Potency (OV90) | outcome (PA-1) | outcome (SKOV3) | outcome (Tov-21-G) | outcome (Tov112D) | activity, negative = cell killing [1, 4] -5.11% | activity, negative = cell killing [1, 5] -0.376% | activity, negative = cell killing [1, 6] -10.8% | activity, negative = cell killing [1, 7] 0.583% | outcome (astro) | max response [2] -0.755% | outcome [3]

Cc1[nH]c(C)c(Cl)c(=O)c1Cl
inactive: outcome (UISO) | outcome (WaGa) | outcome (C33A) | outcome (CAOV3) | outcome (CASKI) | outcome (Es-2) | outcome (HeLa) | outcome (Hek293T) | outcome (JEG-3) | Potency (OV90) | outcome (PA-1) | outcome (SKOV3) | outcome (Tov-21-G) | outcome (Tov112D) | activity, negative = cell killing [1, 4] -9.77% | activity, negative = cell killing [1, 5] -2.96% | activity, negative = cell killing [1, 6] -17.9% | activity, negative = cell killing [1, 7] -6.6% | outcome (astro)

CC(C)(C)C(=O)OCOC(=O)[C@@H]1N2C(=O)[C@@H](NC(=O)[C@H](N)c3ccccc3)[C@H]2SC1(C)C
inactive: outcome (UISO) | outcome (WaGa) | outcome (C33A) | outcome (CAOV3) | outcome (CASKI) | outcome (Es-2) | outcome (HeLa) | outcome (Hek293T) | outcome (JEG-3) | Potency (OV90) | outcome (PA-1) | outcome (SKOV3) | outcome (Tov-21-G) | outcome (Tov112D) | activity, negative = cell killing [1, 8] 0.2% | activity, negative = cell killing [1, 9] -3.35% | activity, negative = cell killing [1, 10] -17.5% | activity, negative = cell killing [1, 11] -4.53% | outcome (astro)

O=c1[nH]c(=O)c2ccccc2o1
inactive: outcome (UISO) | outcome (WaGa) | outcome (C33A) | outcome (CAOV3) | outcome (CASKI) | outcome (Es-2) | outcome (HeLa) | outcome (Hek293T) | outcome (JEG-3) | Potency (OV90) | outcome (PA-1) | outcome (SKOV3) | outcome (Tov-21-G) | outcome (Tov112D) | activity, negative = cell killing [1, 4] -11% | activity, negative = cell killing [1, 5] -4.94% | activity, negative = cell killing [1, 6] -29.8% | activity, negative = cell killing [1, 7] -24.8% | outcome (astro)

CC(C(=O)O)c1ccc2c(c1)Cc1cccnc1O2 (stereo not given)
inactive: outcome (UISO) | outcome (WaGa) | outcome (C33A) | outcome (CAOV3) | outcome (CASKI) | outcome (Es-2) | outcome (HeLa) | outcome (Hek293T) | outcome (JEG-3) | Potency (OV90) | outcome (PA-1) | outcome (SKOV3) | outcome (Tov-21-G) | outcome (Tov112D) | activity, negative = cell killing [1, 4] 1.78% | activity, negative = cell killing [1, 5] -8.91% | activity, negative = cell killing [1, 6] -13.1% | activity, negative = cell killing [1, 7] -25.1% | outcome (astro)

— PubChem BioAssay (NCATS)
